# Assay results: PubChem BioAssay (NCATS)
# Records with an inconclusive call do not appear. Entries that show only a call come without a potency. Activity calls are given as the source filed them. The call rests on the fitted dose curve; in most records, active means well fitted cell-killing curve with a large enough effect; inconclusive means small, poorly fitted or top-dose-only effect, or effect the other way; inactive means no such curve, though single readings can be large or run the other way. Non-standard residues stand in square brackets, D forms with d. Residues, ends and D or L forms follow the SMILES beside them. *: point of attachment. Sta = CC(C)C[C@H](N)[C@@H](O)CC(=O)O; Isovaleryl = CC(C)CC(=O)*
# Assay: Quantitative High-Throughput drug screen in 47 multiple myeloma cell lines against the NCATS MIPE library collection: OPM1_PLB cell viability assay (AID 1918989); further: nearly all actives have a fitted effect of over 40% in size
# Conditions: CellTiter-Glo, 48 h; series mostly up to 45.8 µM
# Source text: PI: Beverly A. Mock Ph.D.
# Laboratory of Cancer Biology and Genetics,
# Center for Cancer Research, National Cancer Institute,
# National Institute of Health, Bethesda, Maryland
# Drug resistance and disease progression are common in multiple myeloma (MM) patients, underscoring the need for new therapeutic combinations. […] We hypothesized that effective combinations would reduce MYC expression and enhance p16 activity. […] These preclinical data identify potentially useful drug combinations for evaluation in drug-resistant MM and reveal potential mechanisms of combined drug sensitivity.
# Described herein is the primary MIPE qHTS used to cherrypick compounds. Validated compounds were then further tested for potential synergistic activiy.
# [1] Peat TJ, Gaikwad SM, Dubois W, Gyabaah-Kessie N, Zhang S, Gorjifard S, Phyo Z, Andres M, Hughitt VK, Simpson RM, Miller MA, Girvin AT, Taylor A, Williams D, D'Antonio N, Zhang Y, Rajagopalan A, Flietner E, Wilson K, Zhang X, Shinn P, Klumpp-Thomas C, McKnight C, Itkin Z, Chen L, Kazandijian D, Zhang J, Michalowski AM, Simmons JK, Keats J, Thomas CJ, Mock BA. Drug combinations identified by high-throughput screening promote cell cycle transition and upregulate Smad pathways in myeloma. Cancer Lett. 2023 Aug 1;568:216284. doi: 10.1016/j.canlet.2023.216284. Epub 2023 Jun 24. PMID: 37356470; PMCID: PMC10408729.
# SEQUENCE No. (e.g., 1, 2, 3, etc.); […] (e.g., Cells, Incubation, Reagent, etc.); VALUE and DESCRIPTION.
# 1; Cells; 5 uL; white, solid bottom 1536-well Greiner assay plate.
# 2; Compounds; 23 nL; Kalypsis pin tool (Wako USA) equipped with a 1536-well pin head to transfer to the assay plates.
# 3; Incubation; 48 hours; 37C incubation.
# 4; Reagent;5uL; CellTiter Glo (Promega).
# 5; Detector; 425V; Luminescence; Viewlux PerkinElmer.
# NOTES (numbers refer to Sequence numbers above)
# 1. The cell-based screening methods employed in this study were like those previously published. Briefly, the corresponding myeloma cell lines were screened in 1,536-well plates with 500 cells, 5-uL per well for inhibition of cell viability (assessed by measuring ATP levels with CellTiterGlo).
# 2. NCATS MIPE 4.0 library of approved and investigational drugs were added using the Kalypsis pin tool. Wells treated with DMSO only for 100% viability and media only for 0% viability were used as controls.
# 3. The assay plates were covered and incubated for 48 hours in a 37C, 5% CO2 incubator with controlled humidity.
# 4. After 48 hours, CellTilter-GloTM luminescent substrate mix (Promega) reagent was added to the assay plate and plates we incubated for 5 min at room temperature.
# 5. Signal was measured as median relative luminescence units on a ViewLux (PerkinElmer) multiplate reader.
# [1] Heske CM, Davis MI, Baumgart JT, Wilson K, Gormally MV, Chen L, Zhang X, Ceribelli M, Duveau DY, Guha R, Ferrer M, Arnaldez FI, Ji J, Tran HL, Zhang Y, Mendoza A, Helman LJ, Thomas CJ. Matrix Screen Identifies Synergistic Combination of PARP Inhibitors and Nicotinamide Phosphoribosyltransferase (NAMPT) Inhibitors in Ewing Sarcoma. Clin Cancer Res. 2017 Dec 1;23(23):7301-7311. doi: 10.1158/1078-0432.CCR-17-1121. Epub 2017 Sep 12. PMID: 28899971; PMCID: PMC6636827.
# Potency means the concentration at half of the fitted maximal effect.
row,SMILES,Potency
1,Nc1ccn([C@@H]2O[C@H](CO)[C@@H](O)C2O)c(=O)n1 (stereo not given in full),inactive
2,CCC[C@@H]1C[C@@H](C(=O)N[C@@H]([C@H]2O[C@H](SC)[C@H](O)[C@@H](O)[C@H]2O)[C@@H](C)O)N(C)C1,inactive
3,NS(=O)(=O)c1cc(C(=O)O)c(NCc2ccco2)cc1Cl,inactive
4,CN(C)c1ccc2nc3ccc(=[N+](C)C)cc-3sc2c1,3.72 µM (active)
5,Nc1cc(C(Cl)=C(Cl)Cl)c(S(N)(=O)=O)cc1S(N)(=O)=O,inactive
6,O=c1c(O)c(-c2ccc(O)cc2O)oc2cc(O)cc(O)c12,inactive
7,O=c1oc2cc(O)ccc2s1,inactive
8,O=C(O)c1cn(-c2ccc(F)cc2)c2cc(N3CCNCC3)c(F)cc2c1=O,inactive
9,O=C(c1ccccc1)c1ccc2n1CCC2C(=O)O (stereo not given),20.9 µM (active)
10,CN1C(C(=O)Nc2ccccn2)=C(O)c2sccc2S1(=O)=O,inactive
11,O=c1cc(N2CCOCC2)oc2c(-c3ccccc3)cccc12,10.5 µM (active)
12,CC(C)[C@H](N)C(=O)OCCOCn1cnc2c(=O)[nH]c(N)nc21,inactive
13,COc1cc2nc(N3CCN(C(=O)C4CCCO4)CC3)nc(N)c2cc1OC (stereo not given),inactive
14,CN(C)[C@@H](CCOc1cccc2ccccc12)c1ccccc1,16.6 µM (active)
15,Oc1ccc(OCc2ccccc2)cc1,inactive
16,CN(C)C(=O)COC(=O)Cc1ccc(OC(=O)c2ccc(N=C(N)N)cc2)cc1,0.418 µM (active)
17,O=Nc1c(-c2c(O)[nH]c3cc(Br)ccc23)[nH]c2ccccc12,5.26 µM (active)
18,CCC(C)(Oc1ccc(C2(c3ccc(OC(C)(CC)C(=O)O)cc3)CCCCC2)cc1)C(=O)O (stereo not given),inactive
19,C[C@H](Cn1cnc2c(N)ncnc21)OCP(=O)(O)O,inactive
20,N=C(N=C(N)N)N1CCOCC1,inactive

row,SMILES,Potency
1,NNc1nncc2ccccc12,inactive
2,Cc1cccc(CN2CCN(C(c3ccccc3)c3ccc(Cl)cc3)CC2)c1 (stereo not given),20.9 µM (active)
3,CCCCN(CCCC)CCC(O)c1cc2c(Cl)cc(Cl)cc2c2cc(C(F)(F)F)ccc12 (stereo not given),18.7 µM (active)
4,N[C@@H](Cc1cc(I)c(Oc2cc(I)c(O)c(I)c2)c(I)c1)C(=O)O,inactive
5,Oc1ccc(-c2nc(-c3ccc(F)cc3)c(-c3ccncc3)[nH]2)cc1,20.9 µM (active)
6,Cc1cc(C2CCCCC2)n(O)c(=O)c1,9.35 µM (active)
7,Cc1ccc(Nc2nccc(N(C)c3ccc4c(C)n(C)nc4c3)n2)cc1S(N)(=O)=O,14.8 µM (active)
8,CCCCC(CC)COC(=O)C(C#N)=C(c1ccccc1)c1ccccc1 (stereo not given),inactive
9,COc1cc2c(cc1OC)C1CC(=O)C(CC(C)C)CN1CC2 (stereo not given),inactive
10,O=C1NC(=O)C(c2ccccc2[N+](=O)[O-])=C1Nc1ccc(O)c(Cl)c1,inactive
11,Cc1cc(=O)oc2cc(O)ccc12,inactive
12,CN1CCC(=C2c3ccccc3CCc3sccc32)CC1,18.7 µM (active)
13,CC(C)CC(=O)N[C@H](C(=O)N[C@H](C(=O)N[C@@H](CC(C)C)[C@@H](O)CC(=O)N[C@@H](C)C(=O)N[C@@H](CC(C)C)[C@@H](O)CC(=O)O)C(C)C)C(C)C (Isovaleryl-VV[Sta]A[Sta]-OH),inactive
14,O=C(CCc1ccc(O)cc1)c1c(O)cc(O)cc1O,1.18 µM (active)
15,Cc1nc(-c2ccc(OCC(C)C)c(C#N)c2)sc1C(=O)O,inactive
16,Cc1ccc(NC(=O)c2ccc(CN3CCN(C)CC3)cc2)cc1Nc1nccc(-c2cccnc2)n1,23.5 µM (active)
17,CN(C)C(=O)[C@H](O)[C@H](Cc1ccccc1)NC(=O)c1cc2cc(Cl)ccc2[nH]1,6.62 µM (active)
18,C[Se]CCC(N)C(=O)O (stereo not given),inactive
19,O=C1c2c(O)cc(O)cc2OC(c2ccc(O)c(O)c2)C1O (stereo not given),inactive
20,CC[C@]1(O)C[C@H]2CN(CCc3c([nH]c4ccccc34)[C@@](C(=O)OC)(c3cc4c(cc3OC)N(C=O)[C@H]3[C@@](O)(C(=O)OC)[C@H](OC(C)=O)[C@]5(CC)C=CCN6CC[C@]43[C@@H]65)C2)C1,0.0053 µM (active)
